Akt phos inh: blocks phosphorylation of Akt; AID 651550; Neuro2A IGF-stimulated pAkt S473 HTRF, 20 min; stronger effect = lower value; 360,000 tested, 0.32% active; activity change, % for hits at 50 µM; in the data active = activity change below about -80%; inconclusive = mostly about -51% to -80%; note: % is set by controls: 0 for no effect and ±100 for the full control effect
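Neuro2A cells (4,500/well, DMEM with 0.5% FBS) were treated with compound at a single 50 µM final concentration, stimulated with 6 nM IGF for 20 min at 37 °C, and lysed. Phospho-Akt Ser473 was read by HTRF as 665/615 ratio ×10^4.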
ClpP mod: qHTS Assay for Activators of ClpP | Potency, µM (series often up to 57.5 µM), for the others: at the top dose activity change, negative = active | 340,000 tested, 1.9% active | purified B. subtilis ClpP, FRET peptide cleavage, 20 min | ATP-dependent Clp protease proteolytic subunit (Bacillus subtilis (strain 168)), P80244; active = well fitted falling curve with a large enough effect; inconclusive = small, poorly fitted or top-dose-only effect; inactive = no such curve, though single readings can be large or run the other way; note: potency is the fitted concentration of half-maximal effect; the source files actives as falling curves though it sought activators and does not explain the sign; nearly all actives have a fitted effect of over 65% in size
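FRET quenching reversal measured ClpP activation: 10 microg/mL B. subtilis ClpP at pH 8 with the FRET-FV decapeptide, read at 430 nm after 320 nm excitation. The 20-min minus 0-min signal was scaled between DMSO/no-enzyme wells and ADEP (5.8 microM final).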
RXFP1 agonist: agonists of human relaxin receptor RXFP1 | Q9HBX9 | HEK293T-RXFP1 cAMP TR-FRET, 30 min; response scale: percent of porcine relaxin response, buffer zero | Potency, µM (series often up to 57.5 µM), without a hit: at the top dose activation, most hits filed as activators | 370,000 tested, 0.3% active; active = well fitted activation curve with a large enough effect; inconclusive = small, poorly fitted or top-dose-only effect; note: potency is the fitted concentration of half-maximal effect; % is set by controls: 0 for no effect and ±100 for the full control effect; nearly all actives have a fitted effect of over 60% in size
Target sequence (Q9HBX9 whole entry, looked up): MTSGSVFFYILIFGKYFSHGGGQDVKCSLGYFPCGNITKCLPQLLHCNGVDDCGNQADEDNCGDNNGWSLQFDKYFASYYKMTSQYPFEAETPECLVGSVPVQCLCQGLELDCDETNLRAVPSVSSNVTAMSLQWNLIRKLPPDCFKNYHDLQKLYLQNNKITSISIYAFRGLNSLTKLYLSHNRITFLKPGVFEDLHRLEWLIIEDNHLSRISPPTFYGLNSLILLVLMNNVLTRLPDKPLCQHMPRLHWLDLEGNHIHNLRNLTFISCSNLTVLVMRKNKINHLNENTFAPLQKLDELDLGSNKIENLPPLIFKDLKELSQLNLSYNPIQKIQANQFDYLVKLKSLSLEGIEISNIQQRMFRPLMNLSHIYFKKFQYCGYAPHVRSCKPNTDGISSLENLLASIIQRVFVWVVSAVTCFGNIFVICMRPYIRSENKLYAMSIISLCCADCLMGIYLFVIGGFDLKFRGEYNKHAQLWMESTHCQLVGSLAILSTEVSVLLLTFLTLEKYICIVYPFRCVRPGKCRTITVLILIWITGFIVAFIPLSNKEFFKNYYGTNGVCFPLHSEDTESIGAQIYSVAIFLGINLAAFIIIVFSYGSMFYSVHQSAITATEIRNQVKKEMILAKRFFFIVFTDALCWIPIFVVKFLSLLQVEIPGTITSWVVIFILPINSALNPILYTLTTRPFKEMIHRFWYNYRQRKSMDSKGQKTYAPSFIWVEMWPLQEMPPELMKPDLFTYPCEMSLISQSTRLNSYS
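cAMP rise read by TR-FRET after 30 min, 37C compound exposure (up to 58 uM) in RXFP1-transfected HEK293 cells with Ro 20174 present. EC50 from Hill-equation fits, with 29 nM porcine relaxin as 100% and buffer as basal.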
gsp antag: antagonists of gsp mutant (McCune-Albright syndrome) | gsp-mutant cells, cAMP HTRF, 30 min | Potency, µM (doses to about 76.9 µM), for inactives: top-dose activity change, negative = inhibition, hits mostly inhibitors | AID 624288 | 340,000 tested, 0.4% active; calls by dose curve; cell line not stated here;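 note: intracellular cAMP measured with PDE inhibitor Ro 20-1724 present during compound exposure; potency is the fitted concentration of half-maximal effect; % is set by controls: 0 for no effect and ±100 for the full control effect; nearly all actives have a fitted effect of over 65% in size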
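HTRF cAMP read-out (cAMP-d2 plus anti-cAMP antibody-K in lysis buffer, 30 min RT). Before lysis, cells are exposed to compounds with […] for 30 min at 37C in DPBS containing Ca/Mg, BSA and Tween 20.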
gsp ag: activates gsp, the McCune-Albright syndrome mutation; gsp mutant cells, cAMP HTRF, 30 min; Potency, µM (titrated, usually from 76.9 µM), for the others: at the top dose activation (cAMP increase), usual class: activators; 340,000 tested, 0.13% active; AID 624287; active = well fitted activation curve with a large enough effect; inconclusive = small, poorly fitted or top-dose-only effect, or another doubt; inactive = no such curve, though single readings can be large or run the other way; cell line not stated here;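 note: phosphodiesterase inhibitor Ro 20-1724 added with compounds to block cAMP breakdown; potency is the fitted concentration of half-maximal effect; nearly all actives have a fitted effect of over 60% in size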
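Cells in DMEM/10% FBS with G418 were pretreated with compounds in DMSO plus […] (300 uM stock) for 30 min at 37C. cAMP was measured by HTRF (cAMP-d2 plus anti-cAMP antibody-K) after 30 min at room temperature.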
RXFP1 antagonist: RXFP1 (human) relaxin receptor antagonism. activity change, negative = inhibition, % at 57.5 µM. 350,000 tested, 0.59% active. HEK293-RXFP1, relaxin-stimulated cAMP HTRF, 30 min; stronger effect = lower value;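 active = activity change of -60% or lower, but not beyond a set lower limit; inconclusive = change between -60% and -40%, or beyond the set limit; inactive = change above -40%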; note: % is set by controls: 0 for no effect and ±100 for the full control effect
The depositor's hits bear a star; i = inactive; ? = inconclusive; · = not tested or not shown; [ ] = remark or other dose. Most compounds without a hit are left out; they make up all but 2.7% or so of the library.

SMILES | Akt phos inh | ClpP mod | RXFP1 agonist | gsp antag | gsp ag | RXFP1 antagonist
COCCn1c(=S)[nH]c2ncccc2c1=O | -108.9%* | 1.6% | 1.8% | -6.2% | 3.1% | 5.5
CCN1CCN(c2cc(C)c3cc(NC(=O)CCC(=O)Nc4ccc(OC)c(OC)c4)ccc3n2)CC1 | i | 4.5% | -0.9% | -3.8% | 3.4% | -1.4
Cc1ccc(C(=O)O)cc1NC(=O)C1=CSCCO1 | · | -0.8% | 0.1% | -4.4% | 13.4% | -110.2*
COc1ccc(-c2cn3ccccc3n2)cc1 | i | 4.1% | -0.2% | 3.1% | -0.4% | 0.4
COc1ccccc1-c1c(C)oc2c(CN3CCOCC3)c(O)ccc2c1=O | i | 3.4% | 4.1% | 1.4% | ? | 1.9
O=C(Cn1nc(-c2ccc3c(c2)OCCO3)ccc1=O)Nc1ccc(-n2cnnn2)cc1 | i | -11.4% | -1.6% | 3.4% | -31.2% | 0.5
Cc1nc2scc(C)n2c(=O)c1S(=O)(=O)N1CCN(c2ccccn2)CC1 | i | · | 25.1µM* | 18.2% | 43.3%[15.4 µM] | 18.2
COC(=O)c1cc(S(=O)(=O)NCC2CCN(CCc3cccs3)CC2)cn1C | i | -2.0% | 1.5% | 4.7% | ? | -12.2
COc1cccc(-n2c(=O)c3cc(OC)c(OC)cc3n(CC(=O)Nc3ccccc3)c2=O)c1 | · | 4.0% | 3.1% | · | · | ·
CC(C)C(=O)Nc1cccc(C2CN3CCSC3=N2)c1 (stereo not given) | · | · | · | · | · | 10.3
Cc1nnc(NC(=O)CSc2nnc(CC(=O)Nc3ccccc3F)n2C)s1 | i | · | -0.1% | 3.6% | 8.7% | 9.6
c1csc(-c2nc(NCCCN3CCOCC3)c3ccccc3n2)c1 | i | 35.5µM* | 0.0% | 7.3% | -0.3%[15.4 µM] | -10.5
CC(=O)Nc1cc(C(=O)N2CCCC2)ccc1Sc1ccc(Cl)cc1 | i | -2.1% | 0.0% | 11.2µM* | 18.4% | 1.4
O=C(Cn1ncn2c(cc3ccccc32)c1=O)NCCC1=CCCCC1 | i | 22.4µM* | -0.3% | 8.3% | -3.8% | 0.1
O=C(Nc1cccnc1Cl)c1ccc(Cl)cc1 | i | · | 0.7% | 0.2% | -8.0% | -63.2*
O=C(OCC(=O)c1c[nH]c2ccccc12)c1cc2ccccc2cc1O | i | 20µM* | 1.0% | -10.9% | 7.0%[15.4 µM] | -9.2
COC(=O)c1cnn(-c2ccc(C(=O)Nc3ccc(C(C)=O)cc3)cc2)c1N | · | -0.2% | 0.3% | · | · | -9.4
CCC(C)(C)n1nnnc1C(c1ccc(OC)c(OC)c1)N1CCN(c2cccc(OC)c2)CC1 (stereo not given) | i | -14.3% | 0.2% | 3.7%[15.4 µM] | 0.9% | -1.2
O=C(NCC(c1ccccc1)c1ccccc1)c1nn(-c2ccccc2Cl)nc1CO | · | -0.6% | 1.0% | · | · | -65.6*
COc1cc(O)ccc1-c1nc2cc(C)ccn2c1Nc1ccccc1C | · | 4.1% | 12.7% | · | · | -25.8
C=CCN(CC=C)Cc1ccc(C(=O)OC)o1 | -109.7%* | -0.2% | 1.7% | -1.3% | -9.6% | -9.4
COc1ccc(-c2cc(-c3ccccc3)nc(N3CCCC3)n2)cc1OC | · | 25.1µM* | 0.3% | -14.5% | ? | -0.7
Cc1ccc(S(=O)(=O)N2CCOCC2)cc1NC(=O)COC(=O)CCOc1ccc(C(C)(C)C)cc1 | i | 2.8% | 0.8% | -7.9% | -0.2%[15.4 µM] | -14.7
CN1CCC(N(C)C(=O)c2ccc(Cl)c(S(=O)(=O)N3CCOCC3)c2)CC1 | i | -1.5% | 0.6% | 12.1% | 3.0% | -1.2
CCc1nc2ccc(C(=O)N(C)Cc3ccccc3)cn2c1N(C)Cc1ccc(OC)cc1 | i | -0.2% | · | · | · | ·
SMILES | Akt phos inh | ClpP mod | RXFP1 agonist | gsp antag | gsp ag | RXFP1 antagonist
CNc1ccc(C=C2c3ccccc3-c3ccccc32)cc1 | · | 1.2% | · | · | · | ·
COc1ccc2cc(-c3ccon3)ccc2c1 | i | 3.6% | 3.7% | 13.8% | 10.2% | -6.9
CCCCOc1ncnc2c1[nH]c1ccc(F)cc12 | i | 15.8µM* | -0.6% | -27.8% | 11.6% | -7.4
Cc1oc2cc(O)ccc2c(=O)c1-c1cnn(-c2ccccc2)c1 | i | 31.6µM* | 3.4% | -33.4% | -35.0% | -6.7
Clc1ccc2c(SCC3CO3)c3ccccc3nc2c1 (stereo not given) | i | 31.6µM* | · | -4.6% | ? | -7.3
COc1ccc(-n2c(=O)c3ccccc3n(CC(=O)NC3CCCCC3)c2=O)c(OC)c1 | i | 1.4% | -0.6% | -2.7% | -69.2% | 6.4
O=C(O)c1cc(-c2ccc3c(c2)OCO3)nc2ccccc12 | i | -4.1% | 3.2% | -14.6% | ? | -8.1
Cc1oc2c(c1C(=O)O)C(=O)c1ccccc1C2=O | i | -0.1% | -1.5% | -1.0% | 16.9% | ·
CC1=C(C(=O)OC(C)C)C(c2cccnc2)C2=C(CCCC2=O)N1 (stereo not given) | i | 28.2µM* | 1.7% | -2.1% | 14.7% | -10.2
COCC(=O)N(Cc1cc2cc(OC)ccc2[nH]c1=O)c1ccc(C)cc1 | i | 25.1µM* | 0.0% | 4.4%[15.4 µM] | ? | -1.2
C/C(=N\Nc1ccc(F)cc1F)c1ccc(N2CCOCC2)cc1 | i | -3.0% | 2.0% | -0.3% | ? | 1.6
COc1ccc(-n2c(=S)[nH]c3cc(C(=O)NCc4ccc(F)cc4)ccc3c2=O)c(OC)c1 | i | 1.1% | 0.4% | 25.1µM* | 7.0%[15.4 µM] | -16.9
Cc1cn(S(=O)(=O)c2ccc(Br)c3ccccc23)cn1 | · | · | 22.4µM* | · | · | ·
Fc1cccc(-c2cc3nc4c(c(N5CCC6(CC5)OCCO6)n3n2)CCCC4)c1 | i | 28.2µM* | 4.5% | -6.7% | ? | -26.4
Cc1ccc(S(=O)(=O)Nc2nc3ccccc3nc2Nc2cccc(S(=O)(=O)N3CCCC3)c2)cc1 | i | 3.7% | 3.4% | 31.6µM* | ? | 1.4
CCOc1ccc(NC(=O)c2ccc3c(c2)c(C)c(C)n3Cc2ccc(F)cc2)cc1 | · | ? | -0.1% | · | · | -3.9
O=C(CSc1nnc(C2CC2)n1-c1ccccc1)NCCc1ccccc1 | -101.6%* | -2.9% | 0.6% | -6.2%[15.4 µM] | 19.4% | 0.3
CCN(CC)S(=O)(=O)c1ccc2c(c1)nc(SCn1nnc3ccccc3c1=O)n2CC | i | -1.6% | 26.8% | 6.5% | 35.5µM* | 4.7
COC(=O)c1cc(OC)c(OC)cc1NC(=O)CC1CCCCC1 | i | 28.2µM* | 2.2% | -1.3% | 3.7% | -1.2
Cc1ccc(S(=O)(=O)NC(=O)N(CCC#N)Cc2ccccc2)cc1 | i | · | 0.0% | 9.0% | -37.4% | 3.7
Cc1ccc2[nH]c3c(NCc4ccco4)ncnc3c2c1 | i | 17.8µM* | 0.5% | -35.7% | ? | -4.5
COc1ccc(-c2nc3ccccc3o2)cc1NC(=O)c1ccc(Br)o1 | i | 22.4µM* | 0.1% | -26.9% | ? | 6.6

Bioassay records (PubChem)
